The values that follow come from PubChem BioAssay (EPA / NIEHS).

Holding throughout (details): mRNA level, 48 h; actives raise or lower the signal
Read-out in experiment [1]: JUN Transcription Factor, JUN (gene 3725)
Briefly: LTEA_HepaRG_JUN: Life Technologies and Expression Analysis (LTEA) Assay for JUN Transcription Factor using HepaRG (AID 2283513). The gist of the method:
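mRNA measured by TaqMan qRT-PCR after 48 h chemical exposure of HepaRG cultures; normalization to three housekeeping genes. Duplicate eight-point half-log curves from 100 uM in 0.5% DMSO; gain or loss fitted against DMSO baseline.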

Read-out in experiment [2]: Lipase C (LIPC), LIPC (gene 3990)
The experiment can be described thus: LTEA_HepaRG_LIPC: Life Technologies and Expression Analysis (LTEA) Assay for Lipase C (LIPC) using HepaRG (AID 2283514). The essentials:
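In this multiplexed gene-expression screen, human HepaRG cultures received test chemicals for 48 h across eight concentrations with 100 uM highest, in duplicate. Values reflect LIPC mRNA induction or suppression versus DMSO vehicle, from normalized qRT-PCR.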

Read-out in experiment [3]: MicroRNA 122 (MIR122), gene 406906
The experiment can be described thus: LTEA_HepaRG_MIR122: Life Technologies and Expression Analysis (LTEA) Assay for MicroRNA 122 (MIR122) using HepaRG (AID 2283516). Further: the transcript read is the microRNA miR-122. The gist of the method:
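Expression measured by microfluidic qRT-PCR with three housekeeping genes for normalisation, after 48 h treatment of HepaRG cultures. Eight concentrations (top 100 uM, half-log steps, 0.5% DMSO vehicle) in duplicate; gain or loss fitted relative to vehicle.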

Read-out in another experiment: MYC, MYC (gene 4609)
Briefly: LTEA_HepaRG_MYC: Life Technologies and Expression Analysis (LTEA) Assay for MYC using HepaRG (AID 2283518). The essentials: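 Cells are thawed, plated and cultured 48 h, then treated for 48 h with test chemicals (eight half-log concentrations from 100 uM, 0.5% DMSO vehicle). RNA is isolated and MYC expression quantified by qRT-PCR against three housekeeping genes.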

Read-out in experiment [4]: matrix metalloproteinase-3 (MMP3), MMP3 (gene 4314)
Briefly: LTEA_HepaRG_MMP3: Life Technologies and Expression Analysis (LTEA) Assay for matrix metalloproteinase-3 (MMP3) using HepaRG (AID 2283519). The gist of the method:
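Human liver HepaRG cultures received chemicals (top concentration 100 uM, 0.5% DMSO) for 48 h in duplicate. MMP3 mRNA induction or loss was then assessed via TaqMan qRT-PCR with housekeeping-gene normalisation.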

Read-out in experiment [5]: Paternally Expressed 10 (PEG10), PEG10 (gene 23089)
Briefly: LTEA_HepaRG_PEG10: Life Technologies and Expression Analysis (LTEA) Assay for Paternally Expressed 10 (PEG10) using HepaRG (AID 2283520).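 On AC50: differentiated HepaRG human liver cells in serum-free induction medium with 0.5% DMSO; PEG10 transcript by qRT-PCR normalised to ACTB GAPDH and POLR2A.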 The gist of the method:
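PEG10 transcript measured by Fluidigm qRT-PCR, normalized to three housekeeping genes, in HepaRG cells treated 48 h (highest 100 uM, half-log steps, 0.5% DMSO vehicle). Cells plated 48 h before switching to serum-free induction medium.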

Read-out in experiment [6]: Protein phosphatase 2A (PPP2R4), PTPA (gene 5524)
The experiment can be described thus: LTEA_HepaRG_PPP2R4: Life Technologies and Expression Analysis (LTEA) Assay for Protein phosphatase 2A (PPP2R4) using HepaRG (AID 2283522). The gist of the method:
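Expression was quantified by Fluidigm qRT-PCR normalised to three housekeeping genes after 48 h treatment. Human HepaRG cells received an 8-point series from 100 µM downward by half-logs, in duplicate with 0.5% DMSO vehicle and 1 mM phenobarbital as induction control.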

Read-out in experiment [7]: Pyruvate Dehydrogenase Kinase 4 (PDK4), PDK4 (gene 5166)
Briefly: LTEA_HepaRG_PDK4: Life Technologies and Expression Analysis (LTEA) Assay for Pyruvate Dehydrogenase Kinase 4 (PDK4) using HepaRG (AID 2283525). The essentials:
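Eight-point, half-log concentration series (max 100 uM, 0.5% DMSO) applied to differentiated HepaRG cells for 48 h in duplicate. Endpoint: PDK4 mRNA induction or repression by qRT-PCR against DMSO baseline.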

Read-out in experiment [8]: NAD(P)H dehydrogenase [quinone] 1 (NQO1), NQO1 (gene 1728)
The experiment can be described thus: LTEA_HepaRG_NQO1: Life Technologies and Expression Analysis (LTEA) Assay for NAD(P)H dehydrogenase [quinone] 1 (NQO1) using HepaRG (AID 2283526). The essentials: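 NQO1 transcript induction or loss measured by TaqMan qRT-PCR, referenced to three housekeeping genes and fitted bidirectionally against 0.5% DMSO. HepaRG cultures exposed 48 h, duplicate, eight-point half-log series, top 100 uM.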

Read-out in experiment [9]: Nuclear factor erythroid 2-related factor 2 (Homo sapiens) (UniProt Q16236)
Briefly: LTEA_HepaRG_NFE2L2: Life Technologies and Expression Analysis (LTEA) Assay for Nuclear factor erythroid 2-related factor 2 (NFE2L2) Transcription Factor using HepaRG (AID 2283527). The essentials:
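Human liver HepaRG line treated in duplicate for 48 h with an eight-point series topping at 100 uM. Gene expression of NFE2L2 by qRT-PCR, bidirectionally fitted against the vehicle control.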

Read-out in experiment [10]: succinate dehydrogenase complex iron sulfur subunit B (SDHB), SDHB (gene 6390)
Briefly: LTEA_HepaRG_SDHB: Life Technologies and Expression Analysis (LTEA) Assay for succinate dehydrogenase complex iron sulfur subunit B (SDHB) using HepaRG (AID 2283528). The essentials: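 SDHB transcript level read by TaqMan qRT-PCR, housekeeping-normalised (ACTB, GAPDH, POLR2A), after 48 h chemical treatment of plated HepaRG cells; eight concentrations top 100 uM, half-log steps, 0.5% DMSO, duplicates; fitted both directions against DMSO.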

Read-out in experiment [11]: Signal transducer and activator of transcription 3 (Homo sapiens) (UniProt P40763)
Briefly: LTEA_HepaRG_STAT3: Life Technologies and Expression Analysis (LTEA) Assay for Signal transducer and activator of transcription (STAT3) using HepaRG (AID 2283529). The essentials: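 In this transcriptional endpoint, HepaRG cultures receive test chemicals at up to 100 uM for 48 h, tested in duplicate. STAT3 mRNA is normalized to ACTB, GAPDH and POLR2A.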

Read-out in experiment [12]: solute carrier (SLCO1B1), SLCO1B1 (gene 10599)
Briefly: LTEA_HepaRG_SLCO1B1: Life Technologies and Expression Analysis (LTEA) Assay for solute carrier (SLCO1B1) using HepaRG (AID 2283530). The gist of the method: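 Gain or loss of SLCO1B1 mRNA is fitted against the 0.5% DMSO vehicle in human HepaRG liver cells treated 48 h at up to 100 uM in half-log steps. Expression comes from qRT-PCR normalized to endogenous controls.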

Read-out in experiment [13]: sulfotransferase 2A1 (SULT2A1), SULT2A1 (gene 6822)
The experiment can be described thus: LTEA_HepaRG_SULT2A1: Life Technologies and Expression Analysis (LTEA) Assay for sulfotransferase 2A1 (SULT2A1) using HepaRG (AID 2283531). The gist of the method:
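Cells were plated and cultured 48 h, switched to serum-free induction medium, then dosed in duplicate for 48 h (8 concentrations, max 100 uM). RNA was isolated and SULT2A1 expression measured by qRT-PCR; gain or loss of signal fitted relative to DMSO.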

Read-out in experiment [14]: Transforming Growth Factor (TGFA), TGFA (gene 7039)
The experiment can be described thus: LTEA_HepaRG_TGFA: Life Technologies and Expression Analysis (LTEA) Assay for Transforming Growth Factor (TGFA) using HepaRG (AID 2283532). The gist of the method:
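Gene expression of TGFA was quantified by qRT-PCR after human HepaRG cells were treated for 48 h with test chemicals (eight concentrations, highest 100 uM, 0.5% DMSO). Activity in either direction was fitted relative to DMSO.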

Read-out in experiment [15]: Nuclear factor NF-kappa-B p105 subunit (Homo sapiens) (UniProt P19838)
The experiment can be described thus: LTEA_HepaRG_NFKB1: Life Technologies and Expression Analysis (LTEA) Assay for Nuclear Factor Kappa B Subunit 1 (NFKB1) using HepaRG (AID 2283521).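 On outcome: differentiated human HepaRG liver cells in serum-free induction medium.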 The essentials:
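NFKB1 transcript was measured by TaqMan qRT-PCR on Fluidigm arrays, normalised to three housekeeping genes and fitted in both directions against 0.5% DMSO. HepaRG cells were dosed in duplicate for 48 h in serum-free induction medium, eight half-log steps from 100 uM.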

Read-out in experiment [16]: Phosphatase and tensin (PTEN), PTEN (gene 5728)
The experiment can be described thus: LTEA_HepaRG_PTEN: Life Technologies and Expression Analysis (LTEA) Assay for Phosphatase and tensin (PTEN) using HepaRG (AID 2283523). The gist of the method: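 Expression of PTEN is quantified in the human liver line HepaRG following two days of dosing (top concentration 100 uM, half-log dilutions, 0.5% DMSO). Values derive from bidirectional curve fitting relative to DMSO controls.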

Read-out in experiment [17]: solute carrier (SLC22A1), SLC22A1 (gene 6580)
Briefly: LTEA_HepaRG_SLC22A1: Life Technologies and Expression Analysis (LTEA) Assay for solute carrier (SLC22A1) using HepaRG (AID 2283524).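 Further: differentiated human HepaRG liver cells in serum-free induction medium.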 The gist of the method: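 Transcript induction or suppression of SLC22A1 in human HepaRG cultures is scored after 48 h chemical treatment, with DMSO (0.5%) as baseline for bidirectional fitting. Concentrations span eight half-log points topping at 100 uM.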

Read-out in experiment [18]: matrix metalloproteinase-10 (MMP10), MMP10 (gene 4319)
The experiment can be described thus: LTEA_HepaRG_MMP10: Life Technologies and Expression Analysis (LTEA) Assay for matrix metalloproteinase-10 (MMP10) using HepaRG (AID 2283517). The gist of the method: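 In differentiated HepaRG cultures kept in 0.5% DMSO, test chemicals act for 48 h over an eight-point range with a top dose of 100 uM. Expression is then quantified by TaqMan RT-PCR against ACTB, GAPDH and POLR2A.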

Calls of active or inactive are those of the source. How the source made its calls: active means hit-call score of the fitted dose curve at least 0.9, where 1 is the maximum; inactive means score below 0.9.

Chain of Nuclear factor NF-kappa-B p105 subunit (Homo sapiens) (P19838 whole entry, looked up): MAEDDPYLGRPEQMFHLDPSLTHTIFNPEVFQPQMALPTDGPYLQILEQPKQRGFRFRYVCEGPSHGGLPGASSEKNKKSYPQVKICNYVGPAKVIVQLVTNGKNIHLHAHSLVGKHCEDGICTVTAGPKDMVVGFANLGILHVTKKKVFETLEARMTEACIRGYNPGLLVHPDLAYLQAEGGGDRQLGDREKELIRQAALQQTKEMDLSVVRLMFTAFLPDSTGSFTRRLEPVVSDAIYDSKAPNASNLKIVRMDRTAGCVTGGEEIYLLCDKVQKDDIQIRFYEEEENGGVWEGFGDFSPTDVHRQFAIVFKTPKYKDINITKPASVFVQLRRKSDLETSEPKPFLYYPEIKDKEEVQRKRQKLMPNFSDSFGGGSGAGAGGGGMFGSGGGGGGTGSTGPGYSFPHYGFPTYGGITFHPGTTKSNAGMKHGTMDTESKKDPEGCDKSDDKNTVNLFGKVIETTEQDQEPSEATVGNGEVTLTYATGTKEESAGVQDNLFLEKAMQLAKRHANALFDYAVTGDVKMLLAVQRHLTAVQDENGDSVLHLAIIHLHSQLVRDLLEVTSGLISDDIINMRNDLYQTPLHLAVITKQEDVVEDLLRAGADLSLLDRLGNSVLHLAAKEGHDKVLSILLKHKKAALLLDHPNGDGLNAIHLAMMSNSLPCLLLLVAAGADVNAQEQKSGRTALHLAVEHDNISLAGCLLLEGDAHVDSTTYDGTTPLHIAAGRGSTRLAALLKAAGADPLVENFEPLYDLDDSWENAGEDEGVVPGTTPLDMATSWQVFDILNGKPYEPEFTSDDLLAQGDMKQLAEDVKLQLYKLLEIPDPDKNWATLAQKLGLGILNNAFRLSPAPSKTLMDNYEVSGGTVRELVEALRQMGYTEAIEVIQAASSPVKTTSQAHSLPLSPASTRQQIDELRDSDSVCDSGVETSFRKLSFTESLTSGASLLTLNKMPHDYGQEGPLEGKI
Chain of Signal transducer and activator of transcription 3 (Homo sapiens) (P40763 whole entry, looked up): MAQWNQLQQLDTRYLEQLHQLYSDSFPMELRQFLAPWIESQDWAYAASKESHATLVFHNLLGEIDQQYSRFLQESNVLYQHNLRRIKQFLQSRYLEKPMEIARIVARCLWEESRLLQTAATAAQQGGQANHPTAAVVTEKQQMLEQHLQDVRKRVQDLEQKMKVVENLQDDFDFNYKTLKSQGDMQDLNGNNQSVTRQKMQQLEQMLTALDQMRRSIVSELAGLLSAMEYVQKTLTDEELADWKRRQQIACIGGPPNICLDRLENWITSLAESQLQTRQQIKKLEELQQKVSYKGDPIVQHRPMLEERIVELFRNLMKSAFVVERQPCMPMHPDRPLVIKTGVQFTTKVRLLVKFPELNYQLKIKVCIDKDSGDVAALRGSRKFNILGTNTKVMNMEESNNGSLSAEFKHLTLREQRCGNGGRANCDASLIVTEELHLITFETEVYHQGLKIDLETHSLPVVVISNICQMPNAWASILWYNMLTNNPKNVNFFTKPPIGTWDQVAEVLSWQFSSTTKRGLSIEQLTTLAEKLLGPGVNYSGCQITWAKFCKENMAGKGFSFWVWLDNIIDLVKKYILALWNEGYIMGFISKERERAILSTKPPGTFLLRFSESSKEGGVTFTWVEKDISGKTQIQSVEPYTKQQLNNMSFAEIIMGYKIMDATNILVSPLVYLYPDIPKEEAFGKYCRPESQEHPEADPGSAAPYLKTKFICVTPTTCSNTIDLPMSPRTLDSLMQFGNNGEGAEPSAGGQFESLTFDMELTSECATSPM
Chain of Nuclear factor erythroid 2-related factor 2 (Homo sapiens) (Q16236 whole entry, looked up): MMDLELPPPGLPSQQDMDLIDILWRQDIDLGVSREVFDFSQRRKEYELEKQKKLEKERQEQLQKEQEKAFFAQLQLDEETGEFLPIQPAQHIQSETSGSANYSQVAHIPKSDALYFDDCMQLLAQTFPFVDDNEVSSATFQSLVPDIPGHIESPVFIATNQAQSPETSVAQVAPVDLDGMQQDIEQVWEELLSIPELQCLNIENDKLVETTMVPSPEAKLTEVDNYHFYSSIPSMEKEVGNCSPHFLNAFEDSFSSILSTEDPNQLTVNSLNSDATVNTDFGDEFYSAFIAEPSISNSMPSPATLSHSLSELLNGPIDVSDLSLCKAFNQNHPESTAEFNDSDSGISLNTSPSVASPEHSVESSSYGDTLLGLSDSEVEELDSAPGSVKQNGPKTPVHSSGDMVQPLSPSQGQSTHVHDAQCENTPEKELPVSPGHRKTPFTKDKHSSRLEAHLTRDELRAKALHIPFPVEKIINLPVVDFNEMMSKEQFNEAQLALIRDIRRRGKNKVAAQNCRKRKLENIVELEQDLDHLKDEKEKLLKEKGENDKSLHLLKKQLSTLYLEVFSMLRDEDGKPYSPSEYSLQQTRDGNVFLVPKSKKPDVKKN

Broadly, the AC50 is the concentration giving half of the maximal activity seen. `O=C1CCCO1`: the outcome in experiment [1] is “inactive”; in experiment [2], “inactive”; in [3], “inactive”; with MYC, MYC (gene 4609) it was “inactive”; in [5] it was “inactive”; in experiment [6] it was “inactive”. In addition, the compound was called inactive in [7], in [9], in experiment [10], in experiment [11], in experiment [12] and in experiment [13]. Also, in [14], the compound was called inactive. Also, the AC50 in experiment [4] is 83.1 µM (active); in experiment [8], 50 µM (active).

For the compound `O=C(N[C@H](c1ccccc1)[C@@H]1CN2CCC1CC2)c1c(Cl)ccc(C(F)(F)F)c1Cl`, the AC50 in experiment [1] is 82.4 µM (active); in experiment [3], 46.2 µM (active); in the experiment with MYC, MYC (gene 4609), 68.4 µM (active); in experiment [4], 73.6 µM (active); in experiment [5], 26.8 µM (active); in [15] it was 71.5 µM (active). Moreover, the AC50 in [6] was 75.3 µM (active); in experiment [16], 77.8 µM (active); in [17], 72.1 µM (active); in experiment [9] it was 71.5 µM (active); in [11], 83.3 µM (active); in experiment [13] it was 73.2 µM (active). Further, the AC50 in experiment [14] is 46.2 µM (active). In addition, the compound was called inactive in experiment [2], in experiment [7], in experiment [8] and in experiment [10].

On to `CCOC(=O)[C@]1(c2ccccc2)Oc2ccccc2[C@@H]1N`, for which the AC50 was 93.6 µM (active) in experiment [1]; 77.3 µM (active) in experiment [2]; 89.5 µM (active) with MYC, MYC (gene 4609); 72.8 µM (active) in [4]; 62.5 µM (active) in [5]; 71.2 µM (active) in experiment [7]. Moreover, the concentration at half-maximal activity (AC50) in experiment [12] is 90.6 µM (active); in experiment [13], 93.2 µM (active); in experiment [14] it was 70.9 µM (active). Besides, the compound was called inactive in experiment [3], in experiment [15], in experiment [6], in experiment [8], in [9] and in [10]. The call in experiment [11] was inactive.

Regarding `ClC1=C(Cl)[C@]2(Cl)[C@H]3[C@H]([C@@H]4C=C[C@H]3C4)[C@@]1(Cl)C2(Cl)Cl`, the result in experiment [1], in experiment [2], in experiment [3], in experiment [18], in experiment [4] and in [5] was inactive. Moreover, the compound was classed as inactive in experiment [6], in [16], in [7], in experiment [8], in [10] and in experiment [11]. Also, the outcome in [12], in experiment [13] and in experiment [14] was inactive. For the same compound, the half-maximal activity concentration (AC50) with MYC, MYC (gene 4609) is 50 µM (active).

With `c1ccc(C2CO2)cc1` (stereo unspecified), the outcome in [1] was “inactive”; in experiment [2], “inactive”; in experiment [3], “inactive”; in the experiment with MYC, MYC (gene 4609) it was “inactive”; in [4] it was “inactive”; in experiment [5] it was “inactive”. Besides, the compound was called inactive in [6], in experiment [16], in experiment [7], in [8], in [9] and in experiment [10]. For the same compound, the result in experiment [11], in experiment [13] and in [14] was inactive.

As to `CC(C)(C)OOC(=O)c1ccccc1`, the outcome was “inactive” in experiment [1]; “inactive” in experiment [2]; “inactive” in [3]; “inactive” with MYC, MYC (gene 4609); “inactive” in experiment [4]; “inactive” in experiment [5]. Besides, the compound was classed as inactive in [15], in experiment [6], in experiment [16], in [7], in [8] and in experiment [9]. The result in experiment [10], in experiment [11], in experiment [12], in experiment [13] and in experiment [14] was inactive.
